Test results as given in PubChem BioAssay (NCI).
The panel holds about 83,000 compounds, 20% with a hit somewhere; the sample as a whole holds those more often.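 A percent growth of 40 corresponds to 60% growth inhibition; 0 means no net growth; -100 means all cells died. Active threshold: below 10.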 Values without a mark were called inactive. Activity calls are given as the source filed them.

Experiments:
Assay in all cases: NCI-60 one-dose screen, 48 h (100 = growth as untreated, 0 = no growth, -100 = all killed)
Conditions in all cases: 10 µM
[1] = test system: NCI-H23 lung
[2] = test system: NCI-H226 lung
[3] = test system: NCI-H322M lung
[4] = test system: HOP-62 NSCLC
[5] = test system: NCI-H460 lung
[6] = test system: NCI-H522 lung
[7] = test system: A549/ATCC NSCLC
[8] = test system: 786-0 renal
[9] = test system: COLO 205 colon
[10] = test system: DU-145 prostate

SMILES | growth [1] | growth [2] | growth [3] | growth [4] | growth [5] | growth [6] | growth [7] | growth [8] | growth [9] | growth [10]
CCCCCCN1C(=O)C2=C(c3ccc(Cl)cc3)Nc3c(c(C)nn3-c3ccccc3)C2c2ccccc21 (stereo not given) | 98.6% | 77.5% | 90.5% | 96.8% | 106% | 80.7% | 85.2% | 89% | 106% | 104%
Nc1c(C(=O)Nc2cccc3ccccc23)sc2nc3c(cc12)C(=O)CCC3 | 18% | 54.1% | 37.6% | 26.1% | 5.05% (active) | -8.85% (active) | 23.4% | 46.1% | -20.7% (active) | -9.63% (active)
CC[C@H](C)C(=O)O[C@H]1CCC=C2C=C[C@H](C)C(CCC3C[C@@H](O)CC(=O)O3)[C@H]21 (stereo not given in full) | 64.4% | 76.8% | 44.6% | 87% | 92.9% | 23% | 97.2% | 84.8% | 89% | 110%
O=C1/C(=C/c2ccc([N+](=O)[O-])o2)Oc2ccccc21 | -8.25% (active) | 23.9% | 91.6% | 62.2% | 31.8% | -79.6% (active) | 62.5% | -38.5% (active) | -66% (active) | -8.6% (active)
C[N+](C)(C)c1ncnc2nc[nH]c12 | 93.8% | 99.1% | 67% | 98% | 104% | 97.1% | 108% | 89.8% | 104% | 116%
C#Cc1ccc(-n2c(/C=C/c3ccc4ccccc4n3)nc3ncccc3c2=O)cc1 | -44.9% (active) | -81.9% (active) | -45.1% (active) | -34% (active) | -46.3% (active) | -73.9% (active) | -25.8% (active) | 0.1% (active) | -94.9% (active) | -37.6% (active)
CO/N=C(/C(=O)NC1C(=O)N2C(C(=O)O)=C(COC(N)=O)CSC12)c1ccco1 (stereo not given) | 107% | 109% | 100% | 112% | 118% | 99.4% | 101% | 96% | 114% | 127%
CCN(CC)CCOc1nc2ccccc2c2c1-c1ccc(OC)cc1C2=O | -29% (active) | 14% | -29.3% (active) | -4.04% (active) | -34.4% (active) | -56.4% (active) | -28.5% (active) | 0.417% (active) | -57.1% (active) | -8.05% (active)
Cc1cc(N(CCCNc2ccnc3cc(Cl)ccc23)Cc2ccc3c(c2)OCO3)nc(N2CCOCC2)n1 | 50.9% | 67.2% | 37.5% | 10.1% | 20.2% | 8.51% (active) | 28.7% | -20.4% (active) | -54% (active) | 38%
ClC(Cl)(Cl)c1nc2nccnc2[nH]1 | 108% | 98.6% | 90% | 102% | 102% | 95.4% | 101% | 103% | 114% | 112%
COc1cc(Cl)cc(-c2nn(-c3cccc(NC(=O)c4ccc(Cl)c(Cl)c4)c3)cc2-c2ccncc2)c1 | 75.3% | 66.3% | 84.5% | 105% | 65.2% | 53.7% | 59.7% | 74.1% | 81.5% | 88.5%
Cc1ccc(-c2n[nH]c(=O)c3noc(-c4ccc(C)cc4)c23)cc1 | 61.8% | 80.9% | 49.5% | 29.2% | 17.3% | 16.4% | 36.8% | 48.4% | -25.1% (active) | 25.2%
O=C(CCCCC(=O)Nc1ccc2c(c1)/C(=C/c1ccc[nH]1)C(=O)N2)NO | 106% | 91.1% | 64.1% | 94.3% | 97.6% | 49.4% | 95.6% | 94.4% | 89% | 91.2%
Nc1ccc2cc(S(=O)(=O)O)cc(O)c2c1N=Nc1ccc(F)cc1 | 94.6% | 107% | 104% | 109% | 115% | 100% | 109% | 100% | 111% | 118%
CN(C)CCN=c1nc2c(c(N)n1-c1ccccc1)c(=S)n(-c1ccccc1)c(=S)n2-c1ccccc1 | 67.6% | 82.3% | 58.5% | 6.19% (active) | 3.8% (active) | 34.2% | 35.3% | -83.5% (active) | 6.65% (active) | 45%
COc1ccc2c(c1)nc(N)c1c3cccnc3cn21 | 33.9% | 69.4% | 72.5% | 42% | 1.19% (active) | -2.48% (active) | 11.8% | 22.7% | -31.5% (active) | 5.32% (active)
O=S(=O)(NCCNc1nccc(-c2c(-c3ccc(F)cc3)nc3sccn23)n1)c1ccc2ccccc2c1 | 90.8% | 92.7% | 73% | 88.5% | 55% | 75.5% | 43.8% | 89.4% | 57.4% | 78.8%
COc1cc(/C=C\c2cc(OC)c(OC)c(OC)c2)cc(NS(=O)(=O)c2ccc(Cl)cc2)c1OC | 41% | 33.9% | 48.7% | 60.2% | 13.8% | -9.34% (active) | 25.3% | 39.3% | -4.81% (active) | 19.8%
Nc1ncn([C@@H]2O[C@H](CO)[C@@H](O)[C@H]2O)c(=O)n1 | 37.2% | 45.9% | 15.9% | 2.42% (active) | -1.73% (active) | 4.49% (active) | 16.5% | 23.8% | 6.61% (active) | 11.5%
N#Cc1ncc(-c2cc(F)c(F)c(F)c2)c(NC2CCCCCC2)n1 | 92.9% | 94.6% | 105% | 100% | 95.7% | 94.8% | 95.8% | 101% | 88.5% | 108%
Cc1cn(C2CCCCO2)c(=O)nc1NO (stereo not given) | 93.4% | 115% | 110% | 110% | 107% | 104% | 104% | 103% | 120% | 113%
CCCCN(CCCC)CCCCCCCCC(O)c1cc2ccccc2c2ccccc12 (stereo not given) | 40.8% | 80.2% | 84.5% | 76.7% | 54.2% | 39.1% | 56.8% | 67.3% | 44.1% | 69.7%
Cc1ccc(NC(=O)CSc2nc3ccccc3c(=O)n2CCc2ccccc2)c(C(=O)O)c1 | 101% | 101% | 90.9% | 94.4% | 110% | 90.1% | 98% | 90.5% | 103% | 117%
COc1ccc(NC(=O)Cc2nc3nc4sc(C)c(C)c4c(=O)n3[nH]2)cc1 | 101% | 86.7% | 94.5% | 107% | 110% | 90.3% | 91.2% | 104% | 118% | 110%
COc1cc(Nc2ccnc(NCCNc3ccnc4cc(Cl)ccc34)n2)cc(OC)c1 | 38.2% | 55.5% | 46.5% | 79.2% | 27.8% | 17.7% | 42.9% | 35.4% | 2.21% (active) | 63.9%
